Measured values from PubChem BioAssay (Tox21).
Calls of active or inactive are those of the source. Entries that show only a call come without a potency. Calls come from the whole dose curve; as a rule, active = well fitted curve in the direction sought with a large enough effect in the repeat runs; inconclusive = weak or mixed curves; inactive = flat fitted curve, though single readings scatter.

test: qHTS assay to test for compound auto fluorescence at 460 nm (blue) in HEK293 cells (AID 720678); conditions: blue autofluorescence 405/460 nm; series mostly up to 46 µM
Method in brief: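 Auto fluorescence in the blue band was quantified as triamterene equivalency. HEK293 cells were seeded at 2,000/well, dosed after a 4-5 hr attachment, and kept overnight at 37C before the 405/460 nm reading.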

Compound	Potency
COC1=C(OC)C(=O)C(C/C=C(\C)CC/C=C(\C)CC/C=C(\C)CC/C=C(\C)CC/C=C(\C)CC/C=C(\C)CC/C=C(\C)CC/C=C(\C)CC/C=C(\C)CCC=C(C)C)=C(C)C1=O	inactive
COC(=O)C(CN)c1c[nH]c2ccc(OC)cc12 (stereo unspecified)	inactive
CC(C)CCC[C@@H](C)[C@H]1CC[C@H]2[C@@H]3CC=C4C[C@@H](O)CC[C@]4(C)[C@H]3CC[C@]12C	inactive
C=N[C@@H](C(=O)N[C@@H]1C(=O)N2[C@@H]1SC(C)(C)[C@@H]2C(=O)O)c1ccccc1	inactive
Cc1c(O)c(=O)ccn1C	inactive
CCOC(=O)COc1ccc2c(=O)cc(-c3ccccc3)oc2c1	inactive
O=P(O)(O)CP(=O)(O)O	inactive
CC12CCC(C1)C(C)(C)C2=O (stereo unspecified)	inactive
CC(=O)Nc1ccc(OC(C)=O)cc1	inactive
CCN(CC)CCOC[C@H]1O[C@@H](O)[C@H](OCCN(CC)CC)[C@@H](O)[C@@H]1O	inactive
OCC1(CO)COC(C(Cl)(Cl)Cl)OC1	inactive
C=C1[C@H](CO)[C@@H](O)C[C@@H]1n1cnc2c(=O)[nH]c(N)nc21	inactive
O=S(=O)(O)CC(S)CS (stereo unspecified)	inactive
COc1ccc(/C=N/NC(=O)c2ccncc2)c(C(=O)O)c1OC	inactive
CCCCCCCCCCCCCCCCCCOCC(COP(=O)([O-])OCC[N+](C)(C)C)OC (stereo unspecified)	inactive
NC(=O)CC[C@@H]1NC(=O)[C@H](Cc2ccccc2)NC(=O)[C@H](Cc2ccc(O)cc2)NC(=O)[C@@H](N)CSSC[C@@H](C(=O)N2CCC[C@H]2C(=O)N[C@@H](CCCN=C(N)N)C(=O)NCC(N)=O)NC(=O)[C@H](CC(N)=O)NC1=O	inactive
CCC[C@@H]1C[C@@H](C(=O)N[C@@H]([C@H]2O[C@H](SC)[C@H](OP(=O)(O)O)[C@@H](O)[C@H]2O)[C@H](C)Cl)N(C)C1	inactive
C[C@H](NCCc1ccc(O)cc1)[C@H](O)c1ccc(O)cc1	inactive

Compound	Potency
CC(C)(COP(=O)(O)OP(=O)(O)OC[C@H]1O[C@@H](n2cnc3c(N)ncnc32)[C@H](O)[C@@H]1OP(=O)(O)O)C(O)C(=O)NCCC(=O)NCCS (stereo partly specified)	inactive
CC(CNC(=O)c1cccnc1)NC(=O)c1cccnc1 (stereo unspecified)	inactive
O=C(O)c1cc(O)c2c(c1)[C@H]([C@H]1c3cc(C(=O)O)cc(O)c3C(=O)c3c(O[C@@H]4O[C@H](CO)[C@@H](O)[C@H](O)[C@H]4O)cccc31)c1cccc(O[C@@H]3O[C@H](CO)[C@@H](O)[C@H](O)[C@H]3O)c1C2=O	inactive
C=CCN1C(=O)C(CC(C)C)NC1=S (stereo unspecified)	inactive
C[C@H](O)CN(C)C	inactive
CNC(=O)OCc1cccc(COC(=O)NC)n1	inactive
NC(=O)[C@H]1O[C@@H](O)[C@H](O)[C@@H](O)[C@@H]1O	inactive
O=P(O)(O)C(O)(Cn1ccnc1)P(=O)(O)O	inactive
NC(=O)[C@@H]1C[C@]2(NC(=O)NC2=O)c2cc(F)ccc2O1	inactive
COc1ccc([C@@H]2CC(=O)c3c(O)cc(O[C@@H]4O[C@H](CO[C@@H]5O[C@@H](C)[C@H](O)[C@@H](O)[C@H]5O)[C@@H](O)[C@H](O)[C@H]4O)cc3O2)cc1O	inactive
CC[C@H]1OC(=O)C[C@@H](O)[C@H](C)[C@@H](O[C@@H]2O[C@H](C)[C@@H](O[C@H]3C[C@@](C)(O)[C@@H](O)[C@H](C)O3)[C@H](N(C)C)[C@H]2O)[C@@H](CC=O)C[C@@H](C)C(=O)/C=C/C(C)=C/[C@@H]1CO[C@@H]1O[C@H](C)[C@@H](O)[C@@H](OC)[C@H]1OC	inactive
NC(=O)C1c2ccccc2CCc2ccccc21	inactive
CC(C)=CCC/C(C)=C/CC/C(C)=C/CC/C(C)=C/CC1=C(C)C(=O)c2ccccc2C1=O	inactive
COc1cc2c(c(OC)c1OC)-c1c(cc3c(c1OC)OCO3)C[C@@H](C)[C@](C)(O)C2	inactive
O=C1CCC(c2ccccc2)(C2CCN(Cc3ccccc3)CC2)C(=O)N1 (stereo unspecified)	inactive
O=C(Cn1cnnn1)N[C@@H]1C(=O)N2C(C(=O)O)=C(CSc3nncs3)CS[C@H]12	inactive
CN[C@H](CC(C)C)C(=O)N[C@H]1C(=O)N[C@@H](CC(N)=O)C(=O)N[C@H]2C(=O)N[C@H]3C(=O)N[C@H](C(=O)N[C@@H](C(=O)O)c4cc(O)cc(O)c4-c4cc3ccc4O)[C@H](O)c3ccc(c(Cl)c3)Oc3cc2cc(c3O[C@@H]2O[C@H](CO)[C@@H](O)[C@H](O)[C@H]2O[C@H]2C[C@](C)(N)C(O)[C@H](C)O2)Oc2ccc(cc2Cl)[C@H]1O (stereo partly specified)	inactive
CC[C@H]1OC(=O)[C@H](C)C(=O)[C@H](C)[C@@H](O[C@@H]2O[C@H](C)C[C@H](N(C)C)[C@H]2O)[C@](C)(OC)C[C@@H](C)C(=O)[C@H](C)[C@H]2N(CCCCn3cnc(-c4cccnc4)c3)C(=O)O[C@]12C	inactive
